# D1 ag: agonists of human D1 dopamine receptor | 360,000 tested, 1% active | HEK293 T-REx D1 cells, calcium flux, agonist mode | activation, % at 2 µM | P21728; in the data active means activation above about 30%; further: 0% is about no effect
#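 Agonism was scored from calcium flux recorded over 180 s (1 read/s) after pintool compound addition, following a 10-cycle baseline. Cells were inducible force-coupled HEK293 TREx D1, plated overnight at 30 C and loaded with no-wash calcium dye.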
# DRD3 antagonist: blocks the human D3 dopamine receptor; P35462; 360,000 tested, 2.5% active; D3R cells, DiscoveRx beta-arrestin luminescence, antagonist mode; active compounds read low; max response, negative = inhibition, %; in the data active means max response below about -50%; inconclusive means no clear call, values can overlap the other calls; further: on the % scale 0 is the no-effect control and ±100 the full control effect
# Target sequence (P35462 whole entry, looked up): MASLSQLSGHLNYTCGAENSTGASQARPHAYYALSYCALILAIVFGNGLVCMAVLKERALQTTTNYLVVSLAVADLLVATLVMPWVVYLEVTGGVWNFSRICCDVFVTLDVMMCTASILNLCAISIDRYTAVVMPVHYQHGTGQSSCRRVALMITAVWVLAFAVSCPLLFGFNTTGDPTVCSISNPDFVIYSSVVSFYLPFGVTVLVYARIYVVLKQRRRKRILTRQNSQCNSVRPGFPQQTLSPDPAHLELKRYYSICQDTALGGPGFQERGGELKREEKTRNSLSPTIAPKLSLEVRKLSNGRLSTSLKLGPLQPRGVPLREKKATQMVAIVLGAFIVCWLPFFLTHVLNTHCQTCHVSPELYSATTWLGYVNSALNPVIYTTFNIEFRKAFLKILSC
#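 Cells plated overnight at 1500 cells/well, then exposed to library compounds with dopamine controls for 90 minutes at 37 degrees C. DiscoveRx reagent added for 30–60 minutes at room temperature; luminescence read, quantitative HTS format.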
# D1 antagonist: human D1 dopamine receptor antagonism | activity change, negative = inhibition, % at 10 µM | 360,000 tested, 3.2% active | HEK293 TREx D1 cells, calcium flux, dopamine EC80; active compounds read low | P21728; in the data active means activity change below about -30%; further: on the % scale 0 is the no-effect control and ±100 the full control effect
#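 Inducible Hek293 Trex D1 cells (tetracycline, overnight, 30 C). Calcium dye 30–90 min RT. Antagonist mode: EC80 dopamine added after 180 s compound read.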
# D1 PAM: enhances dopamine response at the human D1 receptor | P21728 | HEK293 TREx D1 cells, calcium flux, dopamine EC20 potentiation | potentiation, % at 10 µM | 360,000 tested, 0.036% active | AID 504651; in the data active means potentiation above about 30%; further: 0% is about no effect
# D3 ag: activates the human D3 dopamine receptor | P35462 | D3R DiscoveRx beta-arrestin cells, luminescence, 90 min | max activation, % | 410,000 tested, 0.58% active; in the data active means max activation above about 30%; further: 0% is about no effect
#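 Agonist mode: compounds and dopamine controls were applied to plated cells for 90 min at 37 degrees C after an overnight attachment at 1500 cells/well. Luminescent read-out followed 30 - 60 minutes at room temperature with DiscoveRx detection reagent.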
# * = called active by the depositor; u = inconclusive; x = no result shown. The list is not random: actives were taken first. Their share in the collection is about 6%.
SMILES,D1 ag,DRD3 antagonist,D1 antagonist,D1 PAM,D3 ag
CCCCCC(=O)Nc1cccc(C2=NOC3(C2)C[C@@H](C(N)=O)N(C(=O)Cc2ccc([N+](=O)[O-])cc2)C3)c1 (stereo partly drawn),1,-56*,-18,8,2
COc1ccc2nc(C)cc(Nc3ccccc3OC)c2c1,x,u,x,x,-6
CCN1CCCC1CN=Cc1c(O)n(-c2ccccc2)c(=O)c2ccccc12 (stereo not drawn),1,-19,-78*,-8,-7
Cc1ccc(-c2cc(C(=O)Nc3c(C(=O)c4ccc(C)c(F)c4)oc4ccccc34)no2)cc1,2,x,-5,1,0
O=C(Cn1cnc2onc(-c3ccc(F)cc3)c2c1=O)N1CCN(c2ccccc2F)CC1,2,x,-6,-2,4
Cc1ccc2oc(-c3cc(NC(=O)Cc4ccccc4)ccc3Cl)nc2c1,8,x,-16,-3,-5
CN(C)CCOCCOc1ccccc1-c1ccccc1,8,-69*,-26,-9,-25
CC(=O)N(CC(O)CO)c1c(I)c(C(=O)NCCO)c(I)c(C(=O)NCC(O)CO)c1I (stereo not drawn),x,x,x,x,4
O=c1c2c3c(sc2n(Cc2ccc(F)cc2Cl)c(=O)n1-c1ccc(Cl)cc1)CCC3,11,x,-20,-1,-18
Cc1ccc(NC(=O)N(Cc2nc3ccccc3c(=O)[nH]2)Cc2cccs2)cc1,2,9,-46*,-8,5
c1ccc(CN2CCN(c3nc(-c4ccccc4)nc(-n4ccnc4)n3)CC2)cc1,5,-63*,7,-1,-39
CCN(C(=O)Cn1nnc2sc3c(c2c1=O)CCC(C(C)(C)C)C3)c1cccc(C)c1 (stereo not drawn),0,x,5,2,6
O=C(Cc1noc2ccccc12)Nc1ccccn1,0,45,8,-5,-1
COc1cccc(CSc2nc3n(n2)C(c2cccs2)C(C(=O)Nc2ccccc2C)=C(C)N3)c1 (stereo not drawn),2,x,-3,-1,-10
COc1cccc(-c2cccc3c2NC(=O)C3(C)Cc2cccc(F)c2)c1 (stereo not drawn),x,-70*,x,x,-11
Oc1ccccc1-c1cc(C(F)(F)C(F)F)[nH]n1,10,-20,-12,-3,-9
Clc1ccc(CN(CC2CCCO2)C(c2cccs2)c2nnnn2C2CCCC2)cc1 (stereo not drawn),3,-3,-53*,-22,2
CC(C)(C)c1ccc(C(=O)NC(=S)NCc2cccnc2)cc1,16,5,-17,-3,2
O=C(OCCCN1CCCC1)C1(c2ccccc2)CCCC1,11,-54*,19,16,-1
CCCOc1ccc(Oc2ccc(S(=O)(=O)N3CCN(C)CC3)cn2)cc1,5,-14,-37*,-3,-12
Cc1ccc(NC(=S)NC2CCCCC2)cc1S(=O)(=O)N(C)C,28,25,-34*,-8,3
CCCCNc1c(-c2ccc(OC)c(SC(C)CC)c2)nc2cc(C)ccn12 (stereo not drawn),x,4,x,x,63*
Cc1cccc(NC(=O)c2oc3ccc(S(=O)(=O)N4CCC5(CC4)OCCO5)cc3c2C)c1C,0,x,-4,1,3
CN1CCN(CCCN2c3ccccc3Sc3ccc(S(=O)(=O)N(C)C)cc32)CC1,52*,-53*,-94*,-1,-23
Clc1ccc2nc(C3CCN(Cc4ccccc4)CC3)[nH]c2c1,3,-87*,-14,-10,-32
SMILES,D1 ag,DRD3 antagonist,D1 antagonist,D1 PAM,D3 ag
Cc1ccc(NC(=S)NCc2ccccc2)cc1S(=O)(=O)N1CCCCC1,33*,-2,-35*,-6,-4
C=C1[C@@H]2CC[C@@H](C2)C1(C)C,x,x,x,x,1
CCN(CC)C(=O)Cn1c(=O)n(-c2ccc(Cl)cc2)c(=O)c2c3c(sc21)CCC3,-3,x,-16,2,-11
COc1ccccc1N1CCN(C(CNC(=O)C(=O)NCc2ccc(F)cc2)c2cccnc2)CC1 (stereo not drawn),33*,x,-2,-3,3
COc1ccc(NC(=O)CSc2nc3ccccc3n2CC(=O)N2CCCC(C)C2)cc1 (stereo not drawn),-2,x,0,0,7
Brc1ccc(-c2nc(N3CCN(c4ccccc4)CC3)c3ccccc3n2)cc1,-3,x,-19,-2,-8
CC1=CC(=C(C#N)c2nc3ccccc3s2)C=C(C)N1c1ccc(F)cc1,5,-11,7,-4,1
CCCCc1c(C)nc(Nc2ccc(OC)cc2)[nH]c1=O,1,3,-37*,-1,-8
CCN1CCN(c2ncnc3c2c(-c2ccccc2)cn3-c2ccc(F)cc2)CC1,3,-55*,-4,-8,-21
CC1CCN(S(=O)(=O)c2ccc3c(c2)CC(C)N3C(=O)C2CCC2)CC1 (stereo not drawn),12,-6,-34*,-13,-3
Cc1ccc(-n2ncc(C(=O)NCCN3CCN(C)CC3)c2C2CCN(C(=O)OC(C)(C)C)CC2)c(C)c1,4,x,12,3,-14
OC(COc1ccc(Cl)cc1)CN1CCN(c2cccc(Cl)c2)CC1 (stereo not drawn),6,u,-3,8,1
Cc1ccc(C2C(=O)N(C3CCCCCC3)CC(=O)N2CCC2=CCCCC2)cc1 (stereo not drawn),-2,x,6,2,-11
CC(=O)N1c2ccc(S(=O)(=O)N(C)CC(=O)N(Cc3ccccc3)C(C)C)cc2CC1C (stereo not drawn),2,x,-7,-5,8
Cc1ccc(CN(Cc2ccccc2)C(=S)NCC(=O)NCc2cccnc2)o1,0,-2,-48*,-3,-2
COc1ccc(-n2c(SC(C)C(=O)Nc3ncc(Cl)cc3Cl)nc3ccccc32)cc1 (stereo not drawn),4,17,18,3,36*
Cc1ccccc1NC(=O)CSc1nc2c(oc3ccccc32)c(=O)n1Cc1ccco1,1,x,-3,-4,-14
CC1CCN(c2ccccc2NC(=S)NC(=O)c2cccs2)CC1,3,-58*,-23,-3,-6
COc1ccc([C@H]2CC(=O)C=C(c3ccc(OC(F)(F)F)cc3)C2)cc1,2,u,-16,-6,-14
O=C(CSc1nnnn1C1CC1)N1CCN(Cc2ccccc2F)CC1,2,12,-34*,1,-1
Cn1c(N)c(C(=O)COC(=O)c2cccc(S(=O)(=O)N3CCCCC3)c2)c(=O)n(C)c1=O,-1,-2,0,0,3
Cc1onc(-c2ccccc2)c1C(=O)OCC(=O)Nc1ccccc1,5,-7,-12,1,-3
CCc1ccc(C(=O)CSC2=C(C#N)C(c3ccco3)C(C(C)=O)=C(C)N2)cc1 (stereo not drawn),2,x,-34*,-10,x
O=C(CSc1ccc(Cl)cc1)N1N=CCC1c1ccccc1 (stereo not drawn),-1,3,-3,-4,-11
CCOc1ccccc1CNC(=O)CCn1c(=O)c2cccn2c2ccc(F)cc21,-1,x,7,-4,-11
COc1ccc(NS(=O)(=O)c2cccc(C(=O)N/N=C/c3cccs3)c2)cc1,7,-52*,-8,1,-18
